The record followed here is PubChem BioAssay (NCI).

Test systems include SR leukemia; RPMI-8226 leukemia; OVCAR-8 ovarian; OVCAR-5 ovarian; OVCAR-4 ovarian; SK-OV-3 ovarian; IGROV1 ovarian; OVCAR-3 ovarian; HS 578T breast; NCI/ADR-RES ovarian; T-47D breast; BT-549 breast; MDA-MB-435 melanoma; SW-620 colon; MCF7 breast; HCT-116 colon; HCC-2998 colon; KM12 colon.
What all share (assay): NCI-60 one-dose screen, 48 h (100 = growth as untreated, 0 = no growth, -100 = all killed)
Settings in all cases: 10 µM unless noted

The panel holds about 83,000 compounds, 20% with a hit somewhere; the sample as a whole holds those more often.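 Results are percent growth after 48 hours of single-concentration exposure. 100 means growth as in untreated cells, lower positive values show inhibition; negative values down to -100 show cell death.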 A number with no mark means an inactive call. Calls of active or inactive are those of the source. The calls were made as follows: active = growth percent below 10; inactive = the rest.

Take `COc1ccc(-c2oc(=O)ccc2-c2cc(OC)c(OC)c(OC)c2)cc1O`: the growth in the experiment on SR leukemia is 8.87% (active); in the experiment on RPMI-8226 leukemia, 14.6%; with OVCAR-8 ovarian it was 23.1%; with OVCAR-5 ovarian it was 35.7%; in the experiment with OVCAR-4 ovarian, 47.6%; in the experiment on SK-OV-3 ovarian, 28.3%. Besides, the growth in the experiment with IGROV1 ovarian was 29.8%; with OVCAR-3 ovarian, -59.3% (active); with HS 578T breast, -7.79% (active); in the experiment on NCI/ADR-RES ovarian, 29.1%; in the experiment with T-47D breast it was 44.7%; with BT-549 breast it was 24.7%. Also, the growth was -64.9% (active) in the experiment with MDA-MB-435 melanoma; 14.8% in the experiment on SW-620 colon; 10.6% with MCF7 breast; -30.2% (active) in the experiment with HCT-116 colon; 211% with HCC-2998 colon; 22.6% with KM12 colon.
Turning to `Cc1ccc2[nH]c(=O)c3c(c2c1)OC(N)=C(C#N)C31C(=O)c2cccc3cccc1c23` (centres undefined), the growth in the experiment on SR leukemia is 92.9%; in the experiment with RPMI-8226 leukemia it was 97.8%; with OVCAR-8 ovarian, 103%; in the experiment with OVCAR-5 ovarian it was 97.4%; in the experiment with OVCAR-4 ovarian, 89.4%; in the experiment with SK-OV-3 ovarian, 105%. In addition, the growth was 90% in the experiment on IGROV1 ovarian; 101% in the experiment with OVCAR-3 ovarian; 93.9% in the experiment on HS 578T breast; 102% in the experiment on NCI/ADR-RES ovarian; 85.8% with T-47D breast; 102% with BT-549 breast. In addition, the growth was 97.6% with MDA-MB-435 melanoma; 101% in the experiment with SW-620 colon; 88.2% in the experiment with MCF7 breast; 101% in the experiment on HCT-116 colon; 106% in the experiment on HCC-2998 colon; 94.4% in the experiment with KM12 colon.
As for `COc1ccc(-c2ccc(=O)oc2C#Cc2cc(OC)c(OC)c(OC)c2)cc1O`, the growth in the experiment on SR leukemia is 7.05% (active); in the experiment with RPMI-8226 leukemia, 15.3%; in the experiment with OVCAR-8 ovarian it was 20%; in the experiment with OVCAR-5 ovarian, 46.2%; in the experiment with OVCAR-4 ovarian, 58.6%; with SK-OV-3 ovarian, 30.7%. The growth in the experiment on IGROV1 ovarian is 28.9%; in the experiment on OVCAR-3 ovarian, -67.2% (active); with HS 578T breast it was -8.91% (active); in the experiment with NCI/ADR-RES ovarian it was 16.4%; in the experiment with T-47D breast it was 38.8%; with BT-549 breast, -16.9% (active). Further, the growth with MDA-MB-435 melanoma was -78% (active); in the experiment on SW-620 colon it was -30.3% (active); with MCF7 breast it was 3.79% (active); in the experiment on HCT-116 colon, -30.4% (active); in the experiment on HCC-2998 colon it was 221%; in the experiment with KM12 colon, 3.09% (active).
Take `CCOC(=O)c1c(C)c2c(n1C)CSc1cc(S(=O)(=O)c3ccccc3)c(=O)[nH]c1-2`: the growth with SR leukemia is 45% [100 µM]; in the experiment with RPMI-8226 leukemia, 28.9% [100 µM]; in the experiment with OVCAR-8 ovarian, 34.4% [100 µM]; with OVCAR-5 ovarian it was 62.4% [100 µM]; with OVCAR-4 ovarian, 26.4% [100 µM]; in the experiment on SK-OV-3 ovarian, 26.8% [100 µM]. Further, the growth was 30.6% [100 µM] in the experiment on IGROV1 ovarian; 18.5% [100 µM] with OVCAR-3 ovarian; 53.6% [100 µM] in the experiment on HS 578T breast; 18.6% [100 µM] with NCI/ADR-RES ovarian; 12.3% [100 µM] in the experiment with T-47D breast; 3.95% [100 µM] (active) in the experiment on BT-549 breast. Further, the growth in the experiment with MDA-MB-435 melanoma was 19.3% [100 µM]; with SW-620 colon, 35.9% [100 µM]; in the experiment with MCF7 breast, 13.8% [100 µM]; with HCT-116 colon, 11% [100 µM]; with HCC-2998 colon, 20.3% [100 µM]; in the experiment on KM12 colon it was 16.5% [100 µM].
For the compound `C=CCCC(=O)N1C=CC(=O)[C@H](O)[C@@H]1/C=C/c1ccccc1`, the growth in the experiment on SR leukemia is 43.8% [100 µM]; in the experiment with RPMI-8226 leukemia, 54.2% [100 µM]; in the experiment with OVCAR-8 ovarian it was 37% [100 µM]; in the experiment on OVCAR-5 ovarian, 62.2% [100 µM]; in the experiment on OVCAR-4 ovarian it was 55.4% [100 µM]; in the experiment on SK-OV-3 ovarian it was 39.2% [100 µM]. The growth with IGROV1 ovarian is 51% [100 µM]; with OVCAR-3 ovarian it was 30.3% [100 µM]; in the experiment on HS 578T breast, 87.6% [100 µM]; in the experiment on NCI/ADR-RES ovarian, 19.8% [100 µM]; in the experiment on T-47D breast, 39.7% [100 µM]; in the experiment with BT-549 breast, 59.6% [100 µM]. For the same compound, the growth with MDA-MB-435 melanoma was 59.6% [100 µM]; in the experiment with SW-620 colon, 40.6% [100 µM]; with MCF7 breast it was 19.3% [100 µM]; in the experiment with HCT-116 colon, 18.5% [100 µM]; with HCC-2998 colon, 42.5% [100 µM]; in the experiment on KM12 colon it was 33.3% [100 µM].
On to `COc1cc(C#Cc2ccc(=O)oc2C#Cc2ccccc2)cc(OC)c1OC`, for which the growth is 3.75% (active) with SR leukemia; 49.2% in the experiment on RPMI-8226 leukemia; 89.4% with OVCAR-8 ovarian; 75.8% in the experiment on OVCAR-5 ovarian; 96.9% in the experiment on OVCAR-4 ovarian; 101% with SK-OV-3 ovarian. The growth in the experiment with IGROV1 ovarian is 67.4%; in the experiment on OVCAR-3 ovarian, 29.9%; in the experiment on HS 578T breast, 84.8%; with NCI/ADR-RES ovarian, 89.7%; in the experiment on T-47D breast, 27.6%; in the experiment on BT-549 breast it was 57.6%. The growth was 96% in the experiment with MDA-MB-435 melanoma; 8.07% (active) in the experiment with SW-620 colon; 44.6% in the experiment with MCF7 breast; -32.2% (active) with HCT-116 colon; 29.1% in the experiment on HCC-2998 colon; 82.7% in the experiment with KM12 colon.
For `C#CCn1cnc2c(Nc3cccc(NC(=O)CCl)c3)ncnc21`, the growth is 9.78% (active) in the experiment with SR leukemia; 10.4% in the experiment on RPMI-8226 leukemia; 50% with OVCAR-8 ovarian; 43.7% with OVCAR-5 ovarian; 26.9% in the experiment on OVCAR-4 ovarian; 49.6% in the experiment with SK-OV-3 ovarian. Besides, the growth with IGROV1 ovarian is 7.54% (active); in the experiment on OVCAR-3 ovarian, 31.6%; in the experiment on HS 578T breast it was 50%; in the experiment on NCI/ADR-RES ovarian it was 49.1%; in the experiment with T-47D breast, 34.7%; in the experiment with BT-549 breast, 35.1%. In addition, the growth with MDA-MB-435 melanoma was 22.6%; with SW-620 colon, 20.6%; with MCF7 breast it was 14.1%; with HCT-116 colon, 12.9%; in the experiment with HCC-2998 colon, 77.6%; in the experiment on KM12 colon it was 37.7%.
As to `C=C1C(=O)O[C@H]2[C@H]1CC/C(COC(=O)c1cc3cc(F)ccc3[nH]1)=C\CC[C@@]1(C)O[C@@H]21`, the growth is -5.71% (active) in the experiment with SR leukemia; -33.3% (active) with RPMI-8226 leukemia; -42% (active) in the experiment with OVCAR-8 ovarian; -74.2% (active) in the experiment with OVCAR-5 ovarian; -68.2% (active) with OVCAR-4 ovarian; 26.7% in the experiment on SK-OV-3 ovarian. In addition, the growth is -72.1% (active) in the experiment with IGROV1 ovarian; -85.5% (active) with OVCAR-3 ovarian; -14.2% (active) in the experiment on HS 578T breast; -20.2% (active) in the experiment on NCI/ADR-RES ovarian; -51.8% (active) with T-47D breast; -82.9% (active) in the experiment with BT-549 breast. Moreover, the growth in the experiment on MDA-MB-435 melanoma was -82% (active); with SW-620 colon, -69.2% (active); with MCF7 breast, -61.7% (active); in the experiment on HCT-116 colon, -87.2% (active); with HCC-2998 colon it was -83.4% (active); in the experiment on KM12 colon, -48% (active).
